# PubChem BioAssay (Tox21)
# Records with an inconclusive call do not appear. Active and inactive are the calls of the source. Calls follow the shape of the dose curve; as a rule, active = well fitted cell-killing curve with a large enough effect in the repeat runs; inconclusive = weak or mixed curves, or effect the other way; inactive = no such curve, though single readings can be large or run the other way.
# Assay: qHTS assay to identify small molecule antagonists of the glucocorticoid receptor (GR) signaling pathway - cell viability counter screen (AID 720693); also: nearly all actives have a fitted effect of over 55% in size
# Settings: GR-bla HeLa viability, CellTiter-Glo luminescence, 18 h, with 5 nM dexamethasone present; series mostly up to 58.5 µM; viability change, negative = cytotoxic: at the top concentration
# From the text: National Center for Advancing Translational Sciences [NCATS]
# NIH Chemical Genomics Center [NCGC]
# U.S. Environmental Protection Agency [EPA]
# National Institutes of Environmental Health Sciences [NIEHS]
# National Toxicology Program [NTP]
# U.S. Food and Drug Administration [FDA]
# The Glucocorticoid receptor (GR) is one of the members of the nuclear receptor family of ligand-dependent transcription factors. GR plays a critical role in carbohydrate, protein and lipid metabolisms and programmed cell death. CellSensor GR-bla HeLa cell line (Invitrogen) contains a beta-lactamase reporter gene under the control of the glucocorticoid response element stably integrated into HeLa cells, a cervical cancer cell line that expresses glucocorticoid receptor. The activation of the reporter gene under culture conditions can be detected by fluorescence intensity. This cell line has been used to screen the Tox21 10K compound library and to identify the compounds that inhibit the GR signaling. The cytotoxicity of the Tox21 compound library against the GR-bla HeLa cell line was tested in parallel by measuring the cell viability using CellTiter-Glo assay in the same wells.
# Tox21 Assay Protocol Summary:
# The GR-bla HeLa cells were dispensed at 1500 cells/5 ul/well in 1536-well black wall/clear bottom plates using a Multidrop Combi (ThermoFisher Scientific, Waltham, MA) dispenser. After the assay plates were incubated at a 37 C/5% CO2 incubator for 4 hours, 23 nL of compounds dissolved in DMSO, positive controls or DMSO only was transferred to the assay plate by a pintool station (Kalypsys, San Diego, CA), followed by addition of 1 uL of dexamethasone (5 nM, final concentration in the well). The plates were incubated at 37 C for 18 hours. After 1 uL of LiveBLAzerTM B/G FRET substrate was added using a Flying Reagent Dispenser (Aurora Discovery, San Diego, CA), the plates were incubated at room temperature (RT) for 2 hours, and fluorescence intensity was measured by an Envision plate reader (PerkinElmer, Shelton, CT). After measurement of bla assay, 3 ul CellTiter-Glo (Promega, Madison, WI) was added to measure the cytotoxicity and the plates were then incubated at RT for 30 min. The luminescence was measured using a ViewLux (Perkin Elmer) plate reader.
# % is scaled to controls: 0 for no effect and ±100 for the full control effect.
row,SMILES,"viability change, negative = cytotoxic"
1,CCC1=C(C)CN(C(=O)NCCc2ccc(S(=O)(=O)NC(=O)NC3CCC(C)CC3)cc2)C1=O (stereo not given),13.8% (inactive)
2,CCOc1ccc(NC(C)=O)cc1N,-0.3% [at 78.9 µM] (inactive)
3,CCc1ccc(C(=O)C(C)CN2CCCCC2)cc1 (stereo not given),-5.58% (inactive)
4,Nc1ccc(C(=O)Oc2ccccc2)c(O)c1,13.9% (inactive)
5,CC1(C)[C@@H]2CC[C@]3(C2)[C@@H]1C(=O)CCC3(C)C,-12.2% (inactive)
6,Nc1ccc(F)cc1F,-0.861% [at 78.9 µM] (inactive)
7,CC(C)NC(=O)c1ccccc1N,22.1% (inactive)
8,O=Cc1ccc(Cl)c([N+](=O)[O-])c1,10.6% (inactive)
9,CO[C@@H]1COCC[C@@H]1N[C@@H]1CC[C@@](C(=O)N2CCc3ncc(C(F)(F)F)cc3C2)(C(C)C)C1,10.7% (inactive)
10,COC(=O)/C=C/C(C)=C\C=C\C(C)=C\C=C\C=C(C)\C=C\C=C(C)\C=C\C(=O)O,0.493% (inactive)
11,CCCCOC(=O)CC#N,-0.132% [at 78.9 µM] (inactive)
12,CCN(CCCCOC(=O)c1ccc(OC)c(OC)c1)C(C)Cc1ccc(OC)cc1 (stereo not given),0.666% [at 27 µM] (inactive)
13,CC(=O)c1ccc(Cl)c(Cl)c1Cl,2.72% (inactive)
14,CC(=O)S[C@H](C(=O)N[C@H]1Cc2ccccc2[C@H]2CCC[C@@H](C(=O)O)N2C1=O)C(C)C,1.17% (inactive)
15,CC(C(=O)O)c1ccc(/C=C2\CCCCC2=O)cc1 (stereo not given),9.91% (inactive)
16,COC(=O)C(C)(C)C,18.4% [at 78.9 µM] (inactive)
17,Cc1c(Cl)cccc1[N+](=O)[O-],6.41% (inactive)
18,COc1cc(C)c(Cc2cnc(N)nc2N)cc1OC,12.6% (inactive)
19,C1CCN(CN2CCCCC2)CC1,3.52% (inactive)
20,CC(C)(C)NCC(O)COc1ccc(NC(=O)NC2CCCCC2)cc1 (stereo not given),2.21% (inactive)

row,SMILES,"viability change, negative = cytotoxic"
1,C[C@@H](O)[C@H]1C(=O)N2C(C(=O)O)=C(S[C@@H]3CN[C@H](CNS(N)(=O)=O)C3)[C@H](C)[C@H]12,11% (inactive)
2,CCCCCC1CCC(=O)O1 (stereo not given),14.8% (inactive)
3,C/C=C1\[C@H]2C=C(C)C[C@]1(N)c1ccc(=O)[nH]c1C2,0.906% (inactive)
4,O=C1C=CCCC1,0.357% [at 78.9 µM] (inactive)
5,O=C1c2ccccc2C(=O)C1c1ccc2cc(S(=O)(=O)O)cc(S(=O)(=O)O)c2n1,-13.2% [at 78.9 µM] (inactive)
6,OCC(O)c1ccccc1 (stereo not given),-9.73% (inactive)
7,CCc1c(C)[nH]c2c1C(=O)C(CN1CCOCC1)CC2 (stereo not given),16.1% [at 27 µM] (inactive)
8,O=C1CCCN1CCO,12.3% (inactive)
9,c1ccc(CN(Cc2ccccc2)Cc2ccccc2)cc1,13.9% (inactive)
10,COc1ccc(/C=C/c2cc(OC)cc(=O)o2)cc1,1.96% (inactive)
11,Cc1cc(SC2=C(O)C[C@@](CCc3ccc(N)cc3)(C(C)C)OC2=O)c(C(C)(C)C)cc1CO,5.79% (inactive)
12,C(/C=C/C=C/Nc1ccccc1)=Nc1ccccc1,7.43% (inactive)
13,Cc1cccc(C)c1NC(=O)CN1CCCC1,2.25% (inactive)
14,C=CCCC,-0.563% [at 78.9 µM] (inactive)
15,OCCc1ccncc1,-0.933% (inactive)
16,CCCCOC(=O)C(C)Oc1ccc(Oc2ccc(C(F)(F)F)cn2)cc1 (stereo not given),-10.6% (inactive)
17,C=CC(C)CCC=C(C)C (stereo not given),10.2% (inactive)
18,C=C[Si](OCC)(OCC)OCC,-13.5% (inactive)
19,Clc1cccc(C(c2ccc3nc[nH]c3c2)n2ccnc2)c1 (stereo not given),10.6% (inactive)
20,CCCc1ccc(OC)cc1,-0.579% [at 78.9 µM] (inactive)
